PPARg SRC-3 ag: PPARgamma agonists recruiting SRC-3 coactivator, primary screen, biochemical | Peroxisome proliferator-activated receptor gamma (Homo sapiens), P37231 | biochemical PPARgamma/SRC-3 coactivator recruitment assay | activation, % at 8 µM | 200,000 tested, 0.26% active; in the data active = activation above about 23%;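 also: 0% = DMSO and 100% = reference agonist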
Target sequence (P37231 whole entry, looked up): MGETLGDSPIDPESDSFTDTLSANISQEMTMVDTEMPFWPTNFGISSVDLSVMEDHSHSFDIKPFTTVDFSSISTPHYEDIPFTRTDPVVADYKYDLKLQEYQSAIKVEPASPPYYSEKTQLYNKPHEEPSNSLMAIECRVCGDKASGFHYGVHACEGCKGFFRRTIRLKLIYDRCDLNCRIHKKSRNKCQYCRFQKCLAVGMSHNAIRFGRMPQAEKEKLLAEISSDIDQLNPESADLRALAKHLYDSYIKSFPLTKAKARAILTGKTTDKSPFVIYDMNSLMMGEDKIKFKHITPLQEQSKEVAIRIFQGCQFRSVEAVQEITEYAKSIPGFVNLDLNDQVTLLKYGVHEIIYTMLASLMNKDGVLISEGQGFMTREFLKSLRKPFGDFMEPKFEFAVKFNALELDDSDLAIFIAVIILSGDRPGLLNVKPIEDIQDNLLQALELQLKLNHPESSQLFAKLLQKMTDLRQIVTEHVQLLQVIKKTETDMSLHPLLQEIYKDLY
SRC1 TRFRET art: TR-FRET detection interference compounds, primary screen, artefact control for PPARgamma SRC-1 recruitment agonists, biochemical, TR-FRET emission ratio; TR-FRET detection artefact counter-screen; hits give high values; TR-FRET ratio at 8 µM; 99,000 tested, 0.34% active; AID 1051, 2008; in the data active = TR-FRET ratio above about 2300
PPARg SRC2 recr: agonists of PPARg-SRC-2 recruitment, primary screen, biochemical, HTS; Peroxisome proliferator-activated receptor gamma (Homo sapiens), P37231; PPARgamma LBD-SRC-2 recruitment; activation, % at 8 µM; 200,000 tested, 0.34% active; in the data active = activation above about 22%;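 also: 0% = vehicle and 100% = reference agonist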
SRC2 TRFRET art: TR-FRET signal artefacts, primary screen, artefact control for PPARgamma SRC-2 agonist project, biochemical | TR-FRET ratio at 8 µM | 200,000 tested, 0.4% active | TR-FRET artefact counter-screen; hits give high values
SRC3 TRFRET art: TR-FRET detection interference compounds, artefact control for PPARgamma SRC-3 recruitment agonists, biochemical, TR-FRET ratio; 99,000 tested, 0.39% active; AID 1048, 2008; TR-FRET ratio at 8 µM; TR-FRET artefact counter-screen, PPARgamma/SRC-3 format; hits give high values
PPARg SRC1 recr: PPARgamma agonists recruiting SRC-1 coactivator, primary screen, biochemical | activation, % at 8 µM | 200,000 tested, 0.41% active | PPARgamma-SRC-1 coactivator recruitment biochemical assay | AID 631, 2007 | Peroxisome proliferator-activated receptor gamma (Homo sapiens), P37231; in the data active = activation above about 19%;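 also: 0% = DMSO and 100% = reference agonist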
PPARg SRC2 conf: agonists of PPARgamma SRC-2 coactivator recruitment, confirmation, biochemical, HTS. shares compounds with PPARg SRC-3 ag. biochemical SRC-2 recruitment by PPARgamma. activation, % at 8 µM. 790 tested, 52% active; in the data active = activation above about 22%;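 also: 0% = vehicle alone and 100% = reference agonist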
PPARg SRC1 conf: PPARgamma agonists recruiting SRC-1 coactivator, confirmation, biochemical; 790 tested, 43% active; activation, % at 8 µM; shares compounds with PPARg SRC-3 ag; PPARgamma–SRC-1 coactivator recruitment biochemical assay; AID 1300, 2008; in the data active = activation above about 20%;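 also: 0% = vehicle wells and 100% = reference agonist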
PPARg SRC3 conf: PPARgamma-driven SRC-3 coactivator recruitment agonists, confirmation, biochemical; activation, % at 8 µM; shares compounds with PPARg SRC-3 ag; biochemical PPARgamma-SRC-3 coactivator recruitment, agonist mode; 790 tested, 29% active; AID 1301, 2008; in the data active = activation above about 24%;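 also: 0% = vehicle wells and 100% = reference agonist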
* = called active by the depositor; . = no result given. The list is not random: actives were taken first. Their share in the collection is about 0.9%. Rule as the data show it, unless noted: active = TR-FRET ratio above about 2000; inactive = the rest.

SMILES	PPARg SRC-3 ag	SRC1 TRFRET art	PPARg SRC2 recr	SRC2 TRFRET art	SRC3 TRFRET art	PPARg SRC1 recr	PPARg SRC2 conf	PPARg SRC1 conf	PPARg SRC3 conf
C/C(=N\NC(=O)c1ccc(O)cc1)c1ccc2c(c1)Nc1ccccc1S2	14.5	1994	27.1*	1763	1673	17.1	9.7	5.7	7.1
Cc1cc(C)c(C)c(OCCCn2ccnc2)c1	4.1	.	2.1	1534	.	1.6	.	.	.
CCOC(=O)C1=C(C)OC(N)=C(C#N)C1c1cc(C)sc1C (configuration not stated)	-5.7	.	4.3	1603	.	-5.5	.	.	.
CCc1ccccc1NC(=O)N1CCC(NC(=O)C(Cc2ccccc2)NC(C)=O)CC1 (configuration not stated)	3.8	1665	3.8	1390	1576	7.6	.	.	.
O=C(/C=C/c1ccccc1)Nc1ccc(Br)cn1	0.5	2098	4.7	1781	1614	6.1	.	.	.
Cc1ccc(CN2C(=O)C3CCCN3c3ccc(C#N)cc32)cc1 (configuration not stated)	29.3*	.	15.9	1578	.	6.8	12.2	14.3	8.2
CS(=O)(=O)N1CCN(c2nc(-c3ccccc3)cs2)CC1	4.6	.	-1.2	1400	.	4.4	.	.	.
COc1ccc(-c2oc3ncn4nc(COc5ccccc5)nc4c3c2-c2ccc(OC)cc2)cc1	-1.1	.	4.5	1710	.	0.3	.	.	.
CN(C)c1ccc(N=Cc2ccco2)cc1	74.2*	.	85.1*	2974*	.	67.2*	5.4	2.7	3.5
COC(=O)CCNc1n[nH]c(=O)[nH]c1=O	6.5	1933	7.6	1554	1714	-1.0	.	.	.
CC(=O)c1c(C)[nH]c(C(=O)CSc2nnc(-c3ccco3)o2)c1C	4.2	1872	10.0	1762	1786	9.9	.	.	.
Cc1[nH]c2ccccc2c1/C=C(\C#N)C(=O)NCc1ccccc1	1.5	1808	-1.0	1429	1618	5.3	.	.	.
CCn1c(=O)cc(SCC(=O)NCCCN2CCN(c3ccc(F)cc3)CC2)c2ccccc21	101.4*	.	80.7*	3656*	.	87.4*	38.2*	23.4*	25.4*
CCCCCCN1C=CC(=C/C=C(\C#N)C(=O)OCC)C=C1	14.6	.	20.0	1710	.	20.7*	6.7	4.0	3.8
O=C(C1=C(O)C(=O)N(CCN2CCOCC2)C1c1cccnc1)c1cc2ccccc2o1 (configuration not stated)	10.2	.	3.2	1682	.	13.3	.	.	.
COc1ccc(C(OCC2CO2)c2ccc(OC)cc2)cc1 (configuration not stated)	-1.1	1801	8.2	1669	1577	4.0	.	.	.
Cc1ccc(OCCn2cc(/C=C3\C(=O)NN(c4ccccc4)C3=O)c3ccccc32)cc1	-4.0	1900	0.8	1700	1493	-2.2	.	.	.
Oc1cc2ccccc2cc1-c1n[nH]c(=S)n1Cc1ccco1	16.4	2134	4.8	1822	1823	21.5*	7.5	12.3	10.5
Fc1ccc(N/N=C/C=C/c2ccccc2)c(F)c1	0.3	1674	2.1	1547	1553	1.9	.	.	.
COc1ccc(O)c(/C=N/Nc2nc3ccccc3[nH]2)c1	21.1	2218	26.3*	1754	1959	7.4	7.8	8.4	9.3
CC(=O)c1oc2ccccc2c1NC(=O)CN1CCCCC1	6.7	.	2.3	1499	.	-2.2	.	.	.
O=C(CSc1ncnc2c1oc1ccccc12)Nc1nc2ccccc2s1	39.2*	.	11.8	1783	.	29.9*	44.1*	31.4*	27.6*
COC(=O)c1c(Cl)c2n3ccccc3c(C)c(-c3ccccc3)c-2c1C(=O)OC	11.0	2328*	24.2*	2016*	2198*	18.2	0.7	3.4	2.5
COC(=O)c1ccc(C2C(C(=O)c3cc4ccccc4o3)=C(O)C(=O)N2CCCN(C)C)cc1 (configuration not stated)	28.6*	.	17.7	1943	.	22.4*	25.1*	22.1*	18.9
COC(=O)Cc1c(C)c2ccc(OC(=O)c3ccccc3)cc2oc1=O	1.0	.	9.7	1583	.	4.0	.	.	.
SMILES	PPARg SRC-3 ag	SRC1 TRFRET art	PPARg SRC2 recr	SRC2 TRFRET art	SRC3 TRFRET art	PPARg SRC1 recr	PPARg SRC2 conf	PPARg SRC1 conf	PPARg SRC3 conf
Cc1cc(C(=O)OCC(=O)c2ccc(Br)s2)no1	123.1*	.	89.7*	2269*	.	65.0*	54.0*	34.2*	39.3*
CCOC(=O)C1(CC2CCCCO2)CCN(S(=O)(=O)c2cccc(F)c2)CC1 (configuration not stated)	1.5	1846	1.2	1719	1705	10.1	.	.	.
Cc1cccc(Nc2nc(-c3ccccc3)c(C(=O)Nc3cccnc3)s2)c1	26.6*	3448*	38.1*	2484*	3117*	29.4*	56.6*	44.4*	38.2*
CCCc1[nH]nc2c1C(c1ccc(OCCN3CCOCC3)c(OC)c1)C(C#N)=C(N)O2 (configuration not stated)	-1.5	1811	1.6	1424	1561	5.2	.	.	.
Cc1ccc(/C=[N+](\[O-])c2ccc(N(C)C)cc2)c2nsnc12	11.5	2222	9.5	1862	1884	26.6*	16.5	12.1	8.2
CCSc1nnc(-c2ccccc2SC)o1	11.3	2385*	19.3	2020*	1975	20.5*	27.5*	19.6*	17.6
N#Cc1ccsc1NC(=O)CN1CCN(S(=O)(=O)c2ccc3ccccc3c2)CC1	8.0	2399*	27.8*	2346*	2536*	18.6	11.2	9.9	5.5
CCN(CC)c1ccc(C=Nc2ccc(N(C)C)cc2)c(O)c1	98.1*	.	77.8*	2498*	.	23.5*	6.2	5.3	6.8
Cc1nc2ccc(-c3nc4cc(N)ccc4o3)cc2[nH]1	18.1	.	15.8	1816	.	21.4*	9.6	8.9	7.8
CCOc1ccccc1NC(=O)CSc1ncnc2c1oc1ccccc12	-0.1	.	6.5	1627	.	10.9	.	.	.
Cc1cccc(NC(=O)CNC(=O)COc2ccc(C(=O)c3ccc(F)cc3)cc2)c1C	3.5	1970	1.3	1480	1628	2.9	.	.	.
CN1CCc2nc3sc(C(=O)NCc4ccccc4)c(N)c3cc2C1	15.9	2218	23.6*	1733	1839	13.4	5.8	5.7	6.6
C=CCCCCCCCC(=O)OC	5.2	1995	13.5	1655	1763	22.4*	4.6	3.6	2.2
Cc1ccc(-n2ncc(Br)c(Br)c2=O)cc1	17.6	2278	16.7	1799	1996	15.7	.	.	.
Cc1ccc(OCC(=O)N(Cc2ccc(N(C)C)cc2)C2CCS(=O)(=O)C2)cc1 (configuration not stated)	14.9	.	10.2	1604	.	21.0*	-1.2	2.5	0.5
O=C(Nc1cccnc1)c1sc2cccc(F)c2c1Cl	2.6	1937	5.0	1497	1729	6.9	.	.	.

Assay outcomes: PubChem BioAssay, The Scripps Research Institute Molecular Screening Center
